# Bioassay records: PubChem BioAssay, Broad Institute
# NOMO-1 viab – NOMO-1 AML cell viability reduction, primary screen, STK33 inhibitor project, CellTiter-Glo luminescence. NOMO-1 AML viability, 72 h. inhibition, % (concentration not given with the values). 7.5% of 37,000 active. AID 2330, 2010; in the data active = inhibition above about 80%; inconclusive = no clear call, values can overlap the other calls
# Hedgehog inh – Hedgehog pathway signaling inhibitors, primary screen, luminescence, Shh-LIGHT2 cells, Gli-luciferase; Shh-LIGHT2 Gli-luciferase reporter, 30 h; inhibition, % (test concentration not listed); 2.1% of 22,000 active; AID 2313, 2010;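 active = mean inhibition across valid replicates above about 65%, limit read from the data; inconclusive = mean under the limit, yet half or more replicates past it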;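 note: pathway switched on by Shh-conditioned medium diluted 1 in 25 in low serum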
# MITF inhib – inhibitors of MITF, primary screen, MITF inhibitor project, cell-based, luminescence. TRPM1 promoter luciferase, 24 h. inhibition, % (concentration not given with the values). 0.28% of 37,000 active. AID 2240, 2010; in the data active = inhibition above about 85%; inconclusive = no clear call, values can overlap the other calls; inactive = below about 68%;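 note: human melanocyte line stably carrying TRPM1 promoter luciferase reporter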
# Numbers without * were called inactive; ? = inconclusive; nt = no result shown. The list is not random: actives were taken first. Their share in the collection is about 8.1%.
SMILES,NOMO-1 viab,Hedgehog inh,MITF inhib
CC(=O)O[C@H]1CC[C@@]2(C)C(CC[C@]3(C)C2C(=O)C=C2C4[C@@H](C)[C@H](C)CC[C@]4(C(=O)O)CC[C@]23C)C1(C)C (stereo not given in full),7.5,-79.5,-9.0
CCCC1C2C(=O)N(c3ccccc3)C(=O)C2ON1c1ccc(Cl)c(Cl)c1 (stereo not given),7.0,-4.2,30.7
COc1ccc(S(=O)(=O)Nc2cccc3c2O[C@@H](CN(C)Cc2ccc(C(=O)Nc4ccccc4N)cc2)[C@H](C)CN([C@H](C)CO)C3=O)cc1,71.9,nt,-1.7
Oc1c(C(Nc2cccnc2)c2ccc(Cl)cc2)ccc2cccnc12 (stereo not given),119.9*,nt,38.8
Cc1cc(C(=O)Nc2cccc3c2O[C@@H](CN(C)Cc2ccc(C(=O)Nc4ccccc4N)cc2)[C@H](C)CN([C@H](C)CO)C3=O)n(C)n1,71.5,nt,0.5
CCOC(=O)Nc1cccc(NC(=O)CC2c3ccccc3Oc3ccccc32)c1,71.8,nt,89.0*
COc1ccc(NC(=O)Nc2ccc3c(c2)C(=O)N([C@@H](C)CO)C[C@@H](C)[C@@H](CN(C)Cc2ccc(Cl)c(Cl)c2)O3)cc1,59.9,nt,23.6
C[C@@H]1CN([C@@H](C)CO)C(=O)c2cccc(NC(=O)NC3CCCCC3)c2O[C@@H]1CN(C)S(=O)(=O)c1ccc(Cl)cc1,43.1,-24.5,12.2
O=C(Cn1ccc([N+](=O)[O-])n1)Nc1ccc(F)c(Cl)c1,2.3,nt,-3.2
C[C@@H]1CN([C@H](C)CO)C(=O)c2cc(NS(=O)(=O)c3ccc(Cl)cc3)ccc2O[C@@H]1CN(C)Cc1ccc(-c2ccccc2)cc1,108.6*,nt,26.2
COc1c(OC)c(O)c2c(=O)cc(-c3ccc(O)cc3)oc2c1OC,114.9*,-28.6,-39.6
COC(=O)c1ccccc1NC(=O)c1cccc(NC(=O)CSc2ccccc2)c1C,15.3,nt,4.5
CN(c1cccc(NC(=O)c2ccc(NS(=O)(=O)c3ccccc3)cc2)c1)S(C)(=O)=O,6.8,nt,-0.4
COc1cccc2cc(C(=O)C3C(=O)C(=O)N(Cc4ccco4)C3c3ccc(F)cc3)oc12 (stereo not given),10.0,nt,14.8
C[C@@H]1CN([C@@H](C)CO)C(=O)Cc2cc(NS(=O)(=O)c3ccccc3)ccc2O[C@@H]1CN(C)Cc1ccc(Cl)c(Cl)c1,62.3,54.7,35.0
COc1ccc(NC(=O)Nc2ccc3c(c2)CC(=O)N([C@H](C)CO)C[C@H](C)[C@H](CN(C)CC2CCCCC2)O3)cc1,61.3,nt,0.4
Cc1ccc(S(=O)(=O)N(C)C[C@@H]2Oc3c(NC(=O)c4ccc(-c5nccs5)cc4)cccc3C(=O)N([C@H](C)CO)C[C@@H]2C)cc1,81.5*,-7.3,29.2
Cc1ccc(S(=O)(=O)Nc2ccc3c(c2)CC(=O)N([C@@H](C)CO)C[C@H](C)[C@H](CN(C)Cc2ccc(Cl)c(Cl)c2)O3)cc1,71.4,-32.8,4.6
CC(=O)Nc1nonc1-c1nc2ccccc2n1Cc1ccc(Cl)cc1Cl,?,nt,13.6
COc1ccc(S(=O)(=O)N(C)C[C@H]2Oc3ccc(NC(=O)Nc4ccc(C(F)(F)F)cc4)cc3CC(=O)N([C@H](C)CO)C[C@H]2C)cc1,41.7,40.7,45.2
Cc1ccc(N(CC(=O)Nc2ccc(F)cc2)S(C)(=O)=O)cc1,-3.0,nt,-28.3
C[C@@H]1O[C@@H](OC[C@H]2O[C@@H](Oc3ccc(O)cc3)[C@H](O)[C@@H](OC(=O)c3ccc(O)cc3)[C@@H]2O)[C@H](O)[C@H](O)[C@H]1O,-5.3,-47.5,-1.2
C[C@H](CO)N1C[C@H](C)[C@H](CN(C)Cc2ccc(Cl)c(Cl)c2)Oc2ccc(NC(=O)NC3CCCCC3)cc2CC1=O,99.6*,15.4,5.6
COc1ccc(S(=O)(=O)Nc2cccc3c2O[C@@H](CN(C)Cc2ccc(C(=O)Nc4ccccc4N)cc2)[C@@H](C)CN([C@@H](C)CO)C3=O)cc1,112.2*,nt,15.3
CCN(CCC#N)C(=S)Nc1cc(C(F)(F)F)cc(C(F)(F)F)c1,6.9,12.3,-16.1
SMILES,NOMO-1 viab,Hedgehog inh,MITF inhib
C[C@@H]1CN([C@H](C)CO)C(=O)c2cc(NC(=O)Nc3ccc(C(F)(F)F)cc3)ccc2O[C@H]1CN(C)C(=O)Nc1ccc2c(c1)OCO2,18.7,nt,-0.4
O=c1oc(Cl)c(Cl)c2ccccc12,119.2*,78.6*,46.1
C[C@@H]1CN([C@H](C)CO)C(=O)c2cccc(NC(=O)CCCCCC(=O)Nc3ccccc3N)c2O[C@H]1CN(C)Cc1ccc(-c2ccccc2)cc1,125.7*,nt,52.0
Cc1ccc(-c2nnc(SCC(=O)Nc3ccc(Br)c(C)c3)n2C)cc1,18.9,nt,20.0
CCC(C)/C=C(C)/C=C/C1=CC2=C(Cl)C(=O)C(C)(OC(C)=O)C(=O)C2=CN1CCCC(=O)O (stereo not given),101.2*,1.4,8.9
CC1=C(C(=O)Nc2ccccc2)C(c2ccccc2OCc2ccccc2)n2nnnc2N1 (stereo not given),3.3,nt,54.4
CCC(Sc1nncn1C)C(=O)Nc1ccc([N+](=O)[O-])cc1 (stereo not given),26.8,nt,-12.2
COc1cccc2cc(C(=O)C3C(=O)C(=O)N(c4cc(C)on4)C3c3ccccc3)oc12 (stereo not given),-3.6,nt,56.1
C[C@H](CO)N1C[C@H](C)[C@H](CN(C)Cc2ccc(C(=O)O)cc2)Oc2c(NC(=O)c3cnccn3)cccc2C1=O,2.2,-6.1,-1.4
COc1ccc(OC)c(NC(=O)COc2ccc([N+](=O)[O-])cc2)c1,-18.0,nt,-25.3
C[C@H]1CN([C@@H](C)CO)C(=O)c2cccc(NC(=O)Nc3ccc(C(F)(F)F)cc3)c2O[C@@H]1CN(C)Cc1ccc(Cl)c(Cl)c1,106.9*,-14.0,16.5
C[C@@H]1CN([C@H](C)CO)C(=O)c2cccc(NC(=O)C3CC3)c2O[C@H]1CN(C)Cc1ccc(Cl)c(Cl)c1,?,25.2,34.0
CC(=O)N[C@H]1[C@H](O[C@H]2CC[C@@]3(C)C(CC[C@]4(C)C3CC=C3[C@@H]5CC(C)(C)CC[C@]5(C(=O)O)CC[C@]34C)C2(C)C)O[C@H](CO[C@@H]2OC[C@H](O)[C@H](O)[C@H]2O[C@@H]2OC[C@H](O)[C@H](O)[C@H]2O)[C@@H](O)[C@@H]1O (stereo not given in full),120.3*,108.6*,19.3
O=CNCCc1c[nH]c2ccccc12,1.3,-6.7,16.6
C[C@H](CO)N1C[C@H](C)[C@H](CN(C)Cc2ccc(-c3ccccc3)cc2)Oc2ccc(NS(=O)(=O)c3ccc(Cl)cc3)cc2C1=O,113.6*,29.0,14.3
Cn1c(SCC(=O)Nc2ccccc2Cl)nnc1-c1cccc([N+](=O)[O-])c1,10.3,nt,-2.2
COC(=O)c1cc(NC(=O)COc2ccccc2OC)cc(C(=O)OC)c1,36.5,nt,15.3
Cc1ccc(S(=O)(=O)N(C)C[C@@H]2Oc3ccc(NC(=O)Nc4ccc(C(F)(F)F)cc4)cc3CC(=O)N([C@H](C)CO)C[C@@H]2C)cc1,126.1*,55.8,34.4
C[C@@H]1CN([C@H](C)CO)C(=O)c2cc(NC(=O)Nc3ccc(C(F)(F)F)cc3)ccc2O[C@@H]1CN(C)C(=O)Nc1ccc(C(F)(F)F)cc1,94.0*,-51.0,55.0
CS(=O)(=O)N(CC(=O)Nc1ccccc1C(=O)N1CCOCC1)c1cc(C(F)(F)F)ccc1Cl,25.0,nt,0.1
N#C/C(=C/c1ccc(O)c(O)c1)C(=O)OC/C=C/c1ccccc1,99.2*,?,-9.8
C[C@H]1CN([C@@H](C)CO)C(=O)Cc2cc(NC(=O)NC3CCCCC3)ccc2O[C@@H]1CN(C)Cc1ccncc1,17.6,nt,-13.5
O=C(NCCCn1ccnc1)c1nn2c(C(F)(F)F)cc(-c3cccs3)nc2c1Br,29.4,nt,-7.6
C[C@@H]1CN([C@@H](C)CO)C(=O)c2cccc(NC(=O)Nc3ccc4c(c3)OCO4)c2O[C@@H]1CN(C)Cc1ccccc1,18.8,-17.1,-19.4
